Bioassay records deposited in PubChem BioAssay by National Center for Advancing Translational Sciences (NCATS).
KB-V1 cytotox: KB-V1 MDR subline cytotoxicity. KB-V1 MDR cells viability, CellTiter-Glo, 72 h. Potency, µM (doses to about 46.1 µM), actives largely listed as cytotoxic. hit rate 3.4% among 400,000. AID 1347076; note: % is set by controls: 0 for no effect and ±100 for the full control effect; nearly all actives have a fitted effect of over 60% in size
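Cytotoxicity toward P-gp-expressing KB-V1 cells was determined as loss of CellTiter-Glo luminescence after 72 h at 37 degrees C. Compounds were tested in quantitative HTS format across a concentration range, with curves fitted to normalized data.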
KB-3-1 tox: kills parental KB-3-1 adenocarcinoma cells | hit rate 1.4% among 400,000 | KB-3-1 viability, CellTiter-Glo ATP luminescence, 72 h | Potency, µM (series often up to 46.1 µM), hits mostly cytotoxic | AID 1347075; note: % is set by controls: 0 for no effect and ±100 for the full control effect; nearly all actives have a fitted effect of over 60% in size
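Cells are dispensed, compounds pinned in, plates held at 37 °C for 72 h, then CellTiter-Glo is added and luminescence read after 10 minutes. Cell line: parental KB-3-1 in phenol-red-free DMEM, 10% FBS.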
MCF10A rereplic: induces DNA re-replication in MCF 10a normal breast cells. MCF 10A DNA re-replication, Hoechst nuclear intensity, 48 h. hit rate 2.9% among 350,000. Potency, µM (series often up to 46.1 µM), for the others: at the top dose activity, positive = re-replication, most hits filed as activators; note: % of control where 0% means no effect; nearly all actives have a fitted effect of over 50% in size
SW480 rereplic: DNA re-replication induction in SW480 cells. SW480 DNA re-replication, Hoechst DNA content imaging, 48 h. Potency, µM (highest dose often 46.1 µM), for inactives: at the highest dose re-replication activation, most hits filed as activators. hit rate 1.8% among 340,000. AID 624297; note: % of control where 0% means no effect; nearly all actives have a fitted effect of over 55% in size
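Treated cells incubate 48 hr (37 C, 5% CO2), are stained 40 min with Hoechst, and nuclear fluorescence is enumerated; a rise in nuclei with high DNA signal marks re-replication.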
HT1080NT lethal: kills 2HG-producing HT-1080-NT fibrosarcoma cells; HT-1080-NT fibrosarcoma viability, CellTiter-Glo ATP luminescence, 48 h; Potency, µM (titrated, usually from 46.1 µM), without a hit: at the highest dose activity, negative = less viability, most hits filed as cytotoxic; hit rate 1.6% among 360,000; AID 686970;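 note: NT is the 2HG producing partner of a matched IDH1 knockdown line; 0% = DMSO-treated cells and -100% = media-only wells without cells; nearly all actives have a fitted effect of over 55% in size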
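HT-1080-NT; 750 cells/well; 5% FBS RPMI; 48 h compound, 37 degrees C; CellTiter-Glo luminescence; curve fitting and curve-class assignment.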
HT1080 IDH1KD tx: kills HT-1080 cells with IDH1 knockdown | HT-1080 IDH1 knockdown viability, ATP luminescence, 48 h | Potency, µM (series often up to 46.1 µM), for the others: at the highest dose activity, negative = toxicity, usual class: cytotoxic | hit rate 2% among 360,000 | AID 686971;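 note: 0% = DMSO wells and -100% = cell-free medium wells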
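IDH1KD HT-1080 cells, 750/well, RPMI + 5% FBS; compound pinned after 2 h settling; 48 h, 37 °C; CellTiter-Glo luminescence; % activity normalised to DMSO and no-cell wells; curves fitted, classed by r2 and efficacy.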
An asterisk follows results filed as active; i = inactive; ? = inconclusive; . = no result shown; ! = not active in a repeat; [ ] = dose if it differs, or a comment. Most compounds without a hit are left out; they make up all but 8% or so of the library. Calls come from the whole dose curve; as a rule, active = well fitted curve in the direction sought with a large enough effect; inconclusive = small, poorly fitted or top-dose-only effect, or another doubt; inactive = no such curve, though single readings can be large; an effect the other way counts as inactive or inconclusive. Potency is the fitted concentration of half-maximal effect.

SMILES	KB-V1 cytotox	KB-3-1 tox	MCF10A rereplic	SW480 rereplic	HT1080NT lethal	HT1080 IDH1KD tx
CC1CCc2[nH]c3ccc(C(=O)N(C)CC(=O)Nc4ccccc4Cl)cc3c2C1 (stereo not given)	?	i	11.5%	-1.9%	-0.3%	-20.7%
O=C(NC(=S)Nc1ccc(N2CCCCC2)cc1)c1cccs1	i	i	?	?	1.26µM*	3.98µM*
CCOc1ccc(-n2c(SCC(=O)Nc3ccc(Br)cc3)nc3n[nH]c(C)c3c2=N)cc1	i	i	14.6µM*	?	14.6µM*	16.4µM*
CCC(Oc1ccccc1)C(=O)N(Cc1ccccc1)c1ccccn1 (stereo not given)	16.4µM*	?	-10.5%	-11.7%	-0.3%	-5.9%
COC(=O)CSC1=C(C#N)C(c2cccc(OC)c2)CC(=O)N1 (stereo not given)	?	?	14.6%	11.5%	5.9%	-2.1%
COc1cc(C(=O)OCC(=O)N2c3ccccc3NC(=O)C2(C)C)ccc1OCC(C)C	20.6µM*	i	?	6.8%	-2.4%	-14.0%
COc1ccc(C(NC(=O)c2c(F)c(F)c(F)c(F)c2F)c2ccccc2)cc1 (stereo not given)	i	?	6.51µM*	?	?	?
CC(C)(C)C(=O)Nc1ccccc1C(=O)OCc1cc(=O)n2ccsc2n1	?	i	.	.	.	.
COc1ccc(Cl)cc1NC(=O)CN(C)C(=O)CCc1nc2ccccc2c(=O)[nH]1	i	i	-2.3%	-1.7%	-3.2%	-6.3%
Cc1cc(NC(=O)c2cccc(S(=O)(=O)N3CCC(C)CC3)c2)no1	.	.	3.4%	3.7%	1.2%	1.0%
Nc1cc(=O)[nH]c(SCC(=O)Nc2cc(S(=O)(=O)N3CCCCCC3)ccc2Cl)n1	i	i	?	10.8%	-27.2%	-2.7%
CCN(C(=O)c1cccs1)c1nnc(-c2ccncc2)s1	18.4µM*	i	27.3%	-14.3%	?	7.4%
O=S(=O)(c1ccccc1)N1CCN(C(=S)NCc2ccccc2)CC1	?	i	10.7%	1.0%	1.8%	-7.7%
O=C(Nc1ccc2nc3n(c(=O)c2c1)CCCCC3)C(=O)N1CCN(c2ccccc2)CC1	i	i	20.3%	-6.2%	0.0%	-5.1%
Cc1ccccc1/C=N/Nc1ccnc2cc(Cl)ccc12	16.4µM*	?	18.4µM*	?	?	?
CCOC(=O)N1CCN(Cc2nc(-c3cccs3)no2)CC1	i	i	4.8%	?	-1.4%	12.7%
COc1ccc(S(=O)(=O)Nc2cccc(SC)c2)cc1OC	7.31µM*	23.1µM*	-3.4%	-6.0%	-24.8%	-28.7%
COc1cc(C2C(C#N)=C(C)NC3=C2C(=O)c2ccccc23)cc(OC)c1OC (stereo not given)	?	2.06µM*	3.4%	-4.6%	0.891µM*	0.794µM*
CCN1CCN(c2cc(C)c3cc(NC(=S)NCCN(C)C)ccc3n2)CC1	i	i	5.6%	-5.8%	-20.2%	?
Cn1ccs/c1=N\C(=O)Nc1ccccc1	?	i	4.4%	2.8%	-1.7%	-5.5%
CCCCCCCCN1[C@@H](CC(=O)OCC)c2cc(F)ccc2S1(=O)=O	14.6µM*!	?	27.1%	?	-0.4%	-5.5%
Cc1cccc(/C=N/NC(=O)Cc2ccc(Cl)cc2)c1O	i	?	8.7%	?	-27.3%	?
O=C(NCc1ccccc1F)C1CCCN1C(=O)NC1CCCCC1 (stereo not given)	20.6µM*	i	2.7%	-7.7%	-0.3%	0.2%
OC1(c2ccc(Cl)c(Cl)c2)C[n+]2ccccc2N1Cc1ccccc1 (stereo not given)	i	?	15.8%	?	18.4µM*	20.6µM*
CCC(CO)Oc1cc(NCc2cc(C)cc(C)c2)c2ncn(C(C)C)c2c1 (stereo not given)	i	?	1.5%	12.5%	-3.2%	-5.0%
SMILES	KB-V1 cytotox	KB-3-1 tox	MCF10A rereplic	SW480 rereplic	HT1080NT lethal	HT1080 IDH1KD tx
COc1cccc(/C(C)=N/NC(=O)Cc2c(C)[nH][nH]c2=O)c1	i	i	8.8%	-1.0%	5.3%	1.7%
N#Cc1ccc2c(c1)nnn2-c1ccccc1	9.2µM*	i	-1.9%	2.9%	9.1%	7.2%
CCOc1cnn(-c2cc(Oc3ccc(C)cc3)ncn2)c(=O)c1Cl	i	i	-4.3%	-0.6%	8.9%	8.5%
O=C(Cn1cc(S(=O)(=O)Cc2cccc(Cl)c2)c2ccccc21)Nc1ccccc1Cl	i	?	.	.	.	.
FC(F)(F)c1cccc(-c2nnc(-c3ccccc3)c(N3CCOCC3)n2)c1	i	i	1.0%	9.8%	-21.2%[9.24 µM]	-27.5%
COc1ccc(Nc2ccc(S(=O)(=O)N3CCCCC3)cc2[N+](=O)[O-])cc1OC	i	?	8.8%	-1.6%	-4.1%	-4.0%
CC1CCCN(CC(=O)Nc2ccc(S(=O)(=O)N3CCCCCC3)cc2)C1 (stereo not given)	?	i	?	-7.2%	22.4µM*	?
O=C(N/N=C/c1cc([N+](=O)[O-])ccc1O)C1CC1	i	?	?	-3.1%	?	?
COc1cc(OC)cc(C(=O)Nc2cc(-c3nc4cc(Cl)ccc4o3)ccc2Cl)c1	i	?	.	.	.	.
O=S(=O)([N-]c1nc2ccccc2nc1-n1cc[n+](Cc2ccccc2)c1)c1ccc(Cl)cc1	i	i	18.4µM*	18.4µM*	3.2%	-2.8%
O=C(O)CC1(c2ccc(F)cc2)C2CC3CC(C2)CC1C3 (stereo not given)	i	i	?	-9.9%	-1.9%	0.0%
CC(NC(=O)/C(C#N)=C/c1ccco1)c1ccccc1 (stereo not given)	i	i	-3.1%	0.7%	17.0%	5.7%
C[C@@]12C(=O)Nc3ccc(Cl)cc3C(=O)N1[C@H]1c3cc(Br)ccc3OC[C@@H]1[C@@H]2c1ccccc1	i	i	1.3%	16.4µM*	-23.9%	-13.9%
CC(C)/C=C1\CC/C(=C\c2ccc(N(C)C)cc2)C1=O	?	i	?	?	11.8%	16.7%
Cc1ccc(S(=O)(=O)N(CCO)Cc2cc3ccc(C)c(C)c3[nH]c2=O)cc1	16.4µM*	i	14.1%	-0.2%	-19.1%	-19.7%
CNc1ccc(/C=C/C(=O)c2cccc3ccccc23)cc1[N+](=O)[O-]	14.6µM*	?	?	16.4µM*	14.7%	1.4%
CCOC(=O)c1cnc(NCc2ccccc2)nc1C	i	?	10.1%	-17.9%	8.9%	9.6%
Cc1ccc(CN2CCN(CC(=O)NC(C)c3ccc4c(c3)OCCO4)C2=O)cc1 (stereo not given)	i	i	2.7%	-8.8%	4.3%	-2.1%
CC(C)n1nnnc1C1c2ccccc2C(=O)N1CCc1c[nH]c2ccccc12 (stereo not given)	?	i	.	.	2.2%	12.3%
